# Source: PubChem BioAssay
# Unmarked numbers belong to inactive results. Calls of active or inactive are those of the source. Unless noted, no stated cut-off is given here; in the data, active means inhibition above about 30%; inactive means the rest.
# How the values were obtained:
# [1] = target: Nuclear receptor coactivator 3 (Homo sapiens) (UniProt Q9Y6Q9); test: NCOA3 GAL4-fusion reporter inhibition – cell-based, luminescence, quadruplicate, confirmation (AID 588792;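 active means mean inhibition over 43.08%, the solvent-only control mean plus 3 SD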;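 further: 0% = DMSO treated cells and 100% = gossypol at 36 µM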); settings: HEK293 GAL4-SRC3 luciferase reporter, at 3.6 µM, stronger effect = higher value
# [2] = system: transactivating tegument protein VP16 (Human herpesvirus 1), Gal4-VP16 luciferase reporter; test: repression of VP16-driven luciferase reporter – cell-based, luminescence, high throughput, counter-screen for SRC3 inhibitor project (AID 588794); settings: mammalian cells, at 3.6 µM, stronger effect = higher value
# Nuclear receptor coactivator 3 (Homo sapiens), sequence (Q9Y6Q9 whole entry, looked up, the tested form may be a part): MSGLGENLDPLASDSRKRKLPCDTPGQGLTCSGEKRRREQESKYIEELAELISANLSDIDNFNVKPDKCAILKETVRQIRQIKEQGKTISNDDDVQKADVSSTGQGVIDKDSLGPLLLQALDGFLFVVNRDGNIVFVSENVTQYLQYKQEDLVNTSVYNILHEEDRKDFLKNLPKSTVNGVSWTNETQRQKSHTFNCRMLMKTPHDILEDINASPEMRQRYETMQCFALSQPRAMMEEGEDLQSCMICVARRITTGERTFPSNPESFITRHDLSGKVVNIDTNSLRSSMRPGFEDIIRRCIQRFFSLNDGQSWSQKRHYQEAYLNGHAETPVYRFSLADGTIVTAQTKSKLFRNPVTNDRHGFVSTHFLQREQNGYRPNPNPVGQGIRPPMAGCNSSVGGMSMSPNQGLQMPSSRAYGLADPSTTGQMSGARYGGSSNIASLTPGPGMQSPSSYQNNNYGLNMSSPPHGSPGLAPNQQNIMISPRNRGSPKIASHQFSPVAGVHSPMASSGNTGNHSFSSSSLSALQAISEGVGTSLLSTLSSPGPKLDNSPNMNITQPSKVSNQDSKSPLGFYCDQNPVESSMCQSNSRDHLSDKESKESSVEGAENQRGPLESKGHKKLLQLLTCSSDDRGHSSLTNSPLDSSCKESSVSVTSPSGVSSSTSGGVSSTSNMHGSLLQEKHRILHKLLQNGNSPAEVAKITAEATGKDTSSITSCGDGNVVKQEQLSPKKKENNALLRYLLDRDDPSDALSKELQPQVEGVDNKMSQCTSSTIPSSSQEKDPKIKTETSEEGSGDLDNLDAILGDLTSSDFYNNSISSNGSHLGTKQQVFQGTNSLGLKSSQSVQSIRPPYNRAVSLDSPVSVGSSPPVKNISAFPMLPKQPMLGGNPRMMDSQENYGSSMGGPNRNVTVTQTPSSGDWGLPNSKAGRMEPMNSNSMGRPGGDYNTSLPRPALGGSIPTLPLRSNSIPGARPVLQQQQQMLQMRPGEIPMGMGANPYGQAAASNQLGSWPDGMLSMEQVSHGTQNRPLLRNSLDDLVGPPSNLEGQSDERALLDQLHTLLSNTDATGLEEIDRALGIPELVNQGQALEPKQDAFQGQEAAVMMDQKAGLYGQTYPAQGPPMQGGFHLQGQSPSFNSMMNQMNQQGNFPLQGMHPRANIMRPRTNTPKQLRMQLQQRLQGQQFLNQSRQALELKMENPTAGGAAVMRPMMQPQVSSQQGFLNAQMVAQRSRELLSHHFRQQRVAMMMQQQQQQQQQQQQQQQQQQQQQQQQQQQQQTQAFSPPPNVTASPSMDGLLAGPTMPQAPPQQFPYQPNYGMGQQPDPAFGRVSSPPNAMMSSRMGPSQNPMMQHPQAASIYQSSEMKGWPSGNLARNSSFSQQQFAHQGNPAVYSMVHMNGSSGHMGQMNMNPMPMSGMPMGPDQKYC
SMILES,inhibition [1],inhibition [2]
CCn1nc(C(=O)OCC(=O)c2ccc3c(c2)OCCO3)c2ccccc2c1=O,-13.9%,-5.51%
Cc1cccc(NNC(=O)C(=O)NNc2cccc(C)c2)c1,18.6%,24.3%
COc1ccccc1OCC(=O)N/N=C/c1c(O)ccc2ccccc12,12.8%,22.8%
O=C(N/N=C\c1c(O)ccc2ccccc12)c1ccc(Cn2cccn2)o1,49.1% (active),39.5% (active)
O=C(N/N=C/c1cc(Cl)ccc1O)c1ccncc1,16.7%,35.7% (active)
COc1cccc(/C=N/NC(=O)c2ccc(=O)n(C)c2)c1O,12.1%,9.91%
CCN(CC)S(=O)(=O)c1cccc(NC(=O)Nc2cccc(C(F)(F)F)c2)c1,13.9%,18%
O=[N+]([O-])c1ccccc1NC1CCN(Cc2ccccc2)CC1,-4.81%,0.87%
COc1cccc(/C=N/NC(=O)CNC(=O)C(c2ccccc2)c2ccccc2)c1O,17.2%,20.7%
CC(=O)c1cccc(NC(=O)Nc2ccc3c(c2)N(C)C(=O)CS3)c1,32.7%,3.54%
CCCOc1cccc(C(=O)Nc2cc(NC(=O)c3ccco3)ccc2OC)c1,10.8%,2.92%
C[C@H](NC(=O)Nc1ccccc1F)C(=O)O,5.66%,3.39%
Cn1ncc2c(O/N=C(\N)c3ccc(C(F)(F)F)cc3)ncnc21,-12.9%,1.06%
CCCCC(=O)NC(c1ccco1)c1cc(Cl)c2cccnc2c1O (stereo unspecified),16.4%,10.6%
COc1cc(C(=O)Nc2nc(-c3cccs3)cs2)cc(OC)c1OC,-9.35%,-21.8%
CN(C)S(=O)(=O)c1ccc(N2CCN(S(=O)(=O)c3ccc(F)cc3)CC2)c(Cl)c1,41.9%,28.5%
CN1OC[C@@H]2CN(C(=O)c3ccc(-c4ccccc4)cc3)[C@H](c3ccc(-c4cccc(F)c4)cc3)C[C@@H]21,-6.51%,18.4%

SMILES,inhibition [1],inhibition [2]
Cc1ccc(CNC(=O)c2ccc3c(=O)c(O)c(-c4ccc(C)cc4)[nH]c3c2)cc1,28.5%,8.89%
C/C(N)=C(/C#N)C(=O)COC(=O)c1ccc(C#N)cc1,-7.91%,-0.63%
CCCCNS(=O)(=O)c1ccc(S(=O)(=O)NCc2ccncc2)cc1,16.5%,25.1%
Cc1ccc(OCC(O)CN2CCN(CC(O)COC(C)C)CC2)c(C(C)(C)C)c1 (stereo unspecified),8.73%,13.2%
CCOc1cc(C(=O)N2CCC(CC3CC(c4ccc(Cl)cc4)=NO3)(C(=O)NCC3CCCCC3)CC2)cc(OCC)c1OCC (stereo unspecified),6.12%,7.56%
Cc1ccc2occ(/C=N/NC(=O)c3ccccc3Br)c(=O)c2c1,40.7%,28.5%
CC(=O)c1cccc(NC(=O)c2cc(S(=O)(=O)N3CCOCC3)cs2)c1,2.71%,1.82%
CCOCc1c(C(=O)NC2=Nc3ccccc3NC(CC)=C2C(=O)OCC)oc2ccccc12,1.38%,-11.3%
Cc1ccc(-c2csc(NC(=O)c3cccc(C)c3)c2C(=O)O)cc1,-6.27%,0.42%
Cc1cccc(C)c1OCC(=O)N(Cc1cccs1)C1CCS(=O)(=O)C1 (stereo unspecified),8.07%,1.1%
COCCNC(=O)c1cc(-c2ccccn2)nc2ccc(S(=O)(=O)N3CCC(C)CC3)cc12,30.4%,0.64%
C/C(=N\NC(=O)C1COc2ccccc2O1)c1ccccn1 (stereo unspecified),-12.8%,19.6%
CC(=O)Nc1cccc(C(=O)/C=C/c2ccc(F)cc2)c1,1.7%,2.15%
Cn1nc(CC(=O)Nc2ccc3c(c2)OCCO3)c2ccccc2c1=O,9.58%,34% (active)
Cc1cc(/C=C2\SC(=S)N(C)C2=O)c(C)n1-c1cccc(O)c1,51.6% (active),38% (active)
COc1ccc(CCNC(=O)COC(=O)Cc2cccc3ccccc23)cc1,-2.4%,-9.98%
